Fam108B counter: Fam108B inhibition, counter-screen for RBBP9 inhibitors. AID 1947. recombinant Fam108B, FP-Rh probe fluorescence polarization. actives 0.33% (n = 300,000). inhibition, % at 9.51 µM;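 active = inhibition above the screen mean inhibition plus 3 SD, computed separately per campaign, cut at about 18% in these data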;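 also: inhibitors lower polarization as less probe binds the enzyme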
PME-1 primary: blocks human protein phosphatase methylesterase 1; Q9Y570; recombinant PME-1, FP-Rh probe fluorescence polarization; inhibition, % at 5.9 µM; actives 0.53% (n = 320,000); AID 2130;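 active = inhibition above the campaign mean of all compounds plus 3 SD, cut at about 26% in these data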;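 also: competitive labeling of PME-1 active site by serine hydrolase directed probe; 0% = PME-1 with DMSO and 100% = wells lacking PME-1 enzyme; inhibitors block probe labeling so polarization falls and inhibition rises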
LYPLA1 counter: blocks human lysophospholipase 1, a PME1 counter-screen | recombinant LYPLA1, FP-Rh probe fluorescence polarization | inhibition, % at 5.9 µM | actives 0.16% (n = 320,000) | AID 2174;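 active = inhibition above the mean of all tested compounds plus 3 SD, set per campaign, cut at about 14% in these data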;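 also: inhibitors block serine hydrolase probe labeling of LYPLA1 so polarization falls; 0% = enzyme with DMSO and 100% = wells lacking LYPLA1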
Target sequence (O75608 whole entry, looked up): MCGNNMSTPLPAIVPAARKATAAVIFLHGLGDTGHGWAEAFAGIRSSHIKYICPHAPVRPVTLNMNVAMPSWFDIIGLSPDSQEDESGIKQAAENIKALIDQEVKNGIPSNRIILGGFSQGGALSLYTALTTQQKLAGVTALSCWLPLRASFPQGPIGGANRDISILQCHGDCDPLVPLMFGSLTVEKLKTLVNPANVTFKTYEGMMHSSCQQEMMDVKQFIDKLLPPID
PREPL inhibitor: inhibitors of human prolyl oligopeptidase-like enzyme PREPL; Q4J6C6; recombinant PREPL, fluorescence polarization activity-based probe; inhibition, % at 5.96 µM; actives 0.68% (n = 320,000); AID 2751; in the data active = inhibition above about 43%;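 also: 0% = enzyme with DMSO and 100% = wells lacking enzyme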
LYPLA2 inh: LYPLA2 (human) inhibition in PME1 counter-screen | O95372 | recombinant LYPLA2, FP-Rh probe fluorescence polarization | inhibition, % at 5.9 µM | actives 0.38% (n = 320,000);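 active = inhibition above the screen-wide mean plus 3 SD, limit set per campaign, cut at about 26% in these data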;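 also: 0% = LYPLA2 with DMSO and 100% = wells lacking LYPLA2 enzyme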
Target sequence (O95372 whole entry, looked up): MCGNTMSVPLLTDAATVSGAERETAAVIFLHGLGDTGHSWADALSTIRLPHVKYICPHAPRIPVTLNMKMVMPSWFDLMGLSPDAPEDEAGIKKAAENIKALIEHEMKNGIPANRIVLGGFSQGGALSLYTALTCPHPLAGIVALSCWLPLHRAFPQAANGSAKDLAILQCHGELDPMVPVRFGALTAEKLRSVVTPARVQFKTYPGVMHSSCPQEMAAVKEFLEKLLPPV
GSTO1 counter: GSTO1 inhibition, counter-screen for RBBP9 inhibitors; recombinant GSTO1, activity-based probe fluorescence polarization; actives 1.1% (n = 300,000); P78417; inhibition, % at 5.96 µM;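 active = inhibition above the campaign mean inhibition plus 3 SD, cut at about 35% in these data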;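 also: 0% = GSTO1-1 with DMSO and 100% = wells lacking GSTO1-1 enzyme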
GSTO1 inh conf: GSTO1 (human) inhibition, confirmation; inhibition, % at 5.96 µM; actives 54% (n = 2,400); shares compounds with GSTO1 counter; recombinant GSTO1, probe fluorescence polarization;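 active = inhibition above the primary screen's cutoff, its mean inhibition plus 3 SD, cut at about 35% in these data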;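 also: loss of polarization as inhibitors block binding of rhodamine sulfonate ester activity probe; 0% = GSTO1 with DMSO and 100% = wells lacking GSTO1 enzyme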
GSTO1 recomb ABPP: inhibitors of recombinant human GSTO1; shares compounds with GSTO1 counter; gel ABPP SE-Rh probe fluorescence; inhibition, % at 1 µM; actives 30% (n = 130); AID 463110;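 active = inhibition of the enzyme GSTO1 above about 75%, limit read from the data; inactive = inhibition below that limit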
The depositor's hits bear a star; nt = no result given; ! = not confirmed by another sample. Compounds with a hit are over-represented: about 1.9% of the library has one in this group of screens.

SMILES | Fam108B counter | PME-1 primary | LYPLA1 counter | PREPL inhibitor | LYPLA2 inh | GSTO1 counter | GSTO1 inh conf | others
Cc1ccccc1NC(=O)CON=C(N)c1ccccc1 | nt | -4 | 1 | 20 | -2 | nt | nt
CCCCOP(=O)(OCCCC)C1(NS(=O)(=O)c2ccccc2)C=CC(=O)c2ccccc21 (stereo not given) | -2 | 9 | -9 | 12 | -10 | 50* | 18
COc1ccc(S(=O)(=O)Nc2cccc3c2O[C@@H](CN(C)Cc2ccc(C(=O)O)cc2)[C@@H](C)CN([C@H](C)CO)C3=O)cc1 | nt | nt | nt | 2 | nt | nt | nt
COc1ccc(C2C(C#N)=C(N)Oc3n[nH]c(-c4ccccn4)c32)c(OC)c1OC (stereo not given) | -3 | -2 | 1 | -2 | 2 | 43* | 6
O=C1C(=O)c2ccccc2C(O)=C1CCCCl | 4 | 6 | 2 | 15 | 7 | 68* | 73*
COc1cc(/C=C2/C(=O)N(c3cccc(Br)c3)N=C2C)cc(OC)c1O | -2 | 0 | -5 | 0 | -10 | 42* | 6
CCOC(=O)Cc1c(C)c2c(O)cc(O)cc2oc1=O | 1 | 2 | 0 | -1 | 2 | 59* | 0
COc1ccc(-n2nc(C(=O)NCC(=O)N3CCN(C)CC3)c3ccccc3c2=O)cc1OC | 4 | 4 | 1 | 24 | 7 | -5 | nt
CC1(OC(=O)C2CCCC2)C(=O)C=C2C=C(c3ccsc3)N(C3CC3)C=C2C1=O (stereo not given) | 5 | 9 | 0 | 32 | -2 | 47* | 4
CC#CC#Cc1cccc(=O)o1 | 2 | -2 | 0 | 2 | -3 | 82* | 80*
O=C(Cc1ccccc1)Nc1ccc(N2CCOCC2)cc1 | 8 | -1 | -2 | 26 | 1 | 6 | nt
COCCNC(=O)C(=O)N/N=C(\C)CC(=O)Nc1ccc(Cl)cc1Cl | -2 | -2 | 0 | -5 | -2 | 71* | 8
CC(C)CN1C=C2C(=O)C(C)(OC(=O)C3CCCC3)C(=O)C=C2C=C1c1ccsc1 (stereo not given) | 1 | 1 | -2 | 24 | 6 | 25 | nt
O=C1c2ccc(Oc3ccc([N+](=O)[O-])cc3)cc2C(=O)N1CCO | 1 | 0 | 0 | 7 | 20 | 10 | nt
CC(C)=CCOc1ccc([C@@H]2COc3c(ccc4c3C=CC(C)(C)O4)C2)c(O)c1 | -14 | -14 | 3 | 22 | -6 | -8 | nt
Cc1ccc(S(=O)(=O)/N=C2\C(=O)c3ccccc3C([O-])=C2n2cc[n+](CCC(C)C)c2)cc1 | 3 | 2 | -1 | 18 | 3 | 76* | 71*
O=C(COC(=O)c1ccccc1Br)NC(=O)NCc1ccccc1 | nt | nt | nt | 3 | nt | nt | nt
Cc1cccc[n+]1C1C(c2ccc([N+](=O)[O-])cc2)C(C#N)=C(C(=C=[N-])C#N)NC1(O)C1CC1 (stereo not given) | 13 | 10 | 9 | 18 | 12 | 40* | 48*
CCOC(=O)C1=CC[C@@H](c2ccccc2Cl)N(S(=O)(=O)c2ccc(C)cc2)[C@H]1C(=O)OCC | nt | 1 | 0 | 1 | 7 | nt | nt
O=C1CN(C(=O)c2cccc(F)c2)C(c2ccc(F)cc2)c2cc(F)ccc2N1 (stereo not given) | -2 | 17 | 1 | 4 | -2 | 1 | nt
Oc1ccc(/C=N/Nc2cc(N3CCCC3)nc(N3CCCC3)n2)cc1O | 6 | 6 | -6 | 13 | -8 | 46* | 79*
CCOC(=O)Cc1csc(NC(=O)NC2(C(F)(F)F)Oc3cc(Cl)c(Cl)cc3O2)n1 | -1 | -4 | -2 | -5 | -2 | 44* | 8
CCN(Cc1ccc(OC)c(F)c1)C(=O)CCl | 2 | -3 | -1 | -10 | 8 | 98* | 101* | GSTO1 recomb ABPP=47
O=c1c2ccccc2[nH]c2ccc(O)cc12 | 8 | -4 | 1 | 27 | -4 | 46* | 21
Cc1cc(C(=O)CCl)c(C)n1CCc1ccccc1 | -1 | -2 | 0 | 18 | -4 | 79* | 97*
SMILES | Fam108B counter | PME-1 primary | LYPLA1 counter | PREPL inhibitor | LYPLA2 inh | GSTO1 counter | GSTO1 inh conf | others
CC(=O)c1c(C)oc2c1C(=O)c1ccccc1C2=O | 2 | -12 | -2 | -4 | 0 | 46* | 56*
CC(=O)c1cccc(NS(=O)(=O)c2ccc(N/C=C/C(=O)c3ccc(F)cc3)cc2)c1 | 6 | 8 | -14 | -18 | -12 | -12 | nt
CCOC(=O)C1=C(O)C(=O)N(Cc2cccnc2)C1c1ccc(C)cc1 (stereo not given) | 1 | -3 | -2 | 14 | -3 | 1 | nt
Cc1oc(-c2ccccc2)nc1C(=O)N1CCN(c2ccc(F)cc2)CC1 | 1 | -1 | 3 | 1 | -1 | -1 | nt
CN(CCC#N)C(=O)COC(=O)C1c2ccccc2Oc2ccccc21 | 1 | -6 | 2 | -3 | -6 | 3 | nt
Cc1ccc(-c2noc(CSc3nnnn3C3CCCCC3)n2)cc1 | 2 | -1 | -11 | -1 | -8 | 40* | 33
CCCCN(C(=O)CCC(=O)Nc1cc(C)on1)C(C(=O)NC1CCCC1)c1cccc(OC)c1 (stereo not given) | -1 | 2 | -1 | 19 | 3 | 0 | nt
CCc1ccc(S(=O)(=O)Nc2ccc(O)c3ccccc23)cc1 | 4 | 13 | 0 | 23 | 13 | 53* | 2
CSc1ccccc1NC(=O)COC(=O)c1ccccc1Cc1ccccc1 | 2 | -3 | -2 | 0 | -2 | 69* | 4
CCOC(=O)c1c(C)[nH]c(C(=O)COC(=O)c2ccco2)c1C | nt | nt | nt | 1 | nt | nt | nt
Oc1ccc(/C=N\Nc2cc(N3CCOCC3)nc(N3CCOCC3)n2)c(O)c1 | 6 | 7 | 1 | 7 | 3 | 26 | nt
CCC/C(C#Cc1ccsc1)=C1/c2ccccc2C(=O)N1c1ccccc1 | nt | nt | nt | 7 | nt | nt | nt
CCN1C(=O)C2(C(C#N)=C(N)Oc3c2c(C)nn3-c2ccccc2)c2ccccc21 (stereo not given) | 3 | 4 | -2 | -1 | 1 | 39* | 10
CC1=NN(c2ccccc2)C(=O)/C1=C/c1cccc(C)c1 | 3 | -1 | -5 | 3 | 2 | 59* | 12
COc1ccc(NC(=O)NCCC2=CCCCC2)cc1 | 1 | 2 | 0 | 14 | 3 | 64* | 10
O=C(c1ccccc1)c1nn(-c2ccc(Cl)cc2)c(=O)cc1C(F)(F)F | 5 | 0 | 0 | -9 | -3 | 76* | 78*
Cc1ccc(NC(=O)c2ccc(NS(=O)(=O)c3cccc4cccnc34)cc2)cc1 | -6 | -2 | -10 | -7 | -10 | -4 | nt
CN(CC(=O)Nc1cccc(F)c1)C(=O)c1cc(=O)[nH]c2ccccc12 | nt | 0 | -2 | -1 | -3 | nt | nt
Cc1ccc(C(=O)Nc2nnc(CC(=O)N/N=C/c3ccc(O)c(O)c3)s2)cc1 | 18 | 29* | -15 | 30 | -7 | 38* | 31
O=C(COC(=O)c1ccncc1)Nc1cccc2ccccc12 | nt | nt | nt | 11 | nt | nt | nt

Bioassay records from PubChem.
